High-throughput results: PubChem BioAssay, National Center for Advancing Translational Sciences (NCATS)
KB-V1 MDR tox – qHTS assay for MDR1-selective chemotherapeutics: Primary screen using the drug-selected MDR subline cells KB-V1 | KB-V1 MDR cells viability, CellTiter-Glo, 72 h | 3.4% of 400,000 active | Potency, µM (doses to about 46.1 µM), usual class: cytotoxic; also: % is scaled to controls: 0 for no effect and ±100 for the full control effect; nearly all actives have a fitted effect of over 60% in size
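qHTS viability screen in drug-selected KB-V1 MDR cells: 72 h compound treatment at 37 degrees C, ATP luminescence end point.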
KB-3-1 tox – qHTS assay for MDR1-selective chemotherapeutics: Primary screen using the parental adenocarcinoma cell KB-3-1; KB-3-1 viability, CellTiter-Glo ATP luminescence, 72 h; Potency, µM (top dose mostly 46.1 µM), hits mostly cytotoxic; 1.4% of 400,000 active; AID 1347075, 2019; also: % is scaled to controls: 0 for no effect and ±100 for the full control effect; nearly all actives have a fitted effect of over 60% in size
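Using CellTiter-Glo luminescence, growth of non-resistant KB-3-1 adenocarcinoma cells is assessed 72 h after pin-tool compound addition at 37 °C. Normalized responses across the concentration series yield fitted curves.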
SW480 rereplic – A quantitative high throughput screen for small molecules that induce DNA re-replication in SW480 colon adenocarcinoma cells. SW480 DNA re-replication, Hoechst DNA content imaging, 48 h. Potency, µM (highest dose often 46.1 µM), for the others: top-dose re-replication activation, actives largely listed as activators. AID 624297, 2012. 1.8% of 340,000 active; also: % of control where 0% means no effect; nearly all actives have a fitted effect of over 55% in size
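Per well, 250 cells were exposed to pinned compound for 48 hr. Nuclear DNA was visualised with Hoechst (40 min, 37 C) and total object intensity recorded by fluorescence scanning.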
MCF10A rerep – A quantitative high throughput screen for small molecules that induce DNA re-replication in MCF 10a normal breast cells; 2.9% of 350,000 active; Potency, µM (highest dose often 46.1 µM), without a hit: top-dose activity, positive = re-replication, usual class: activators; MCF 10A DNA re-replication, Hoechst nuclear intensity, 48 h; also: % of control where 0% means no effect; nearly all actives have a fitted effect of over 50% in size
RGS4 inh – Inhibitors of Regulator of G Protein Signaling (RGS) 4: qHTS. Regulator of G-protein signaling 4 (Homo sapiens), P49798. Transcreener GDP fluorescence polarization, RGS4-accelerated GTP hydrolysis. Potency, µM (highest dose often 114 µM), inactives show at the top dose activity change, negative = inhibition, usual class: inhibitors. 0.039% of 390,000 active. AID 504845, 2011; also: % is scaled to controls: 0 for no effect and ±100 for the full control effect; nearly all actives have a fitted effect of over 75% in size
Target sequence (P49798 whole entry, looked up): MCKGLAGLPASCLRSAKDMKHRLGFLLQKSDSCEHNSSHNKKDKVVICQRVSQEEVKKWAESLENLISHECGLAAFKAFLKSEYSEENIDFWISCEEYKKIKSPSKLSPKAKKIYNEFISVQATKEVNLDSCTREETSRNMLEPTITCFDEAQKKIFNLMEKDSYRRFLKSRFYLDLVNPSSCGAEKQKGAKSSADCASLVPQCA
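MLSMR compounds (23 nl, pin-transferred) preincubated 10 min at room temperature with a 500nM (2x) first reagent, then RGS4 at 900nM (2x) plus Transcreener GDP mix added; fluorescence polarization (620/688 nm) read before and after 90 min at 30 °C.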
TSG101-PTAP inh – qHTS Assay for Iinhibitors of HIV-1 Budding by Blocking the Interaction of PTAP/TSG101. Fluorescence polarization, FITC-PTAP peptide / Tsg101 binding. 340,000 tested, under 10 active. Potency, µM (top dose mostly 115 µM), for the others: at the highest dose activity change, negative = inhibition, usual class: inhibitors; active = well fitted inhibition curve with a large enough effect in the main read-out, with a control signal flat, not every such curve was filed as active; inconclusive = small, poorly fitted or top-dose-only effect, or effect the other way, or a change in a side signal; inactive = no such curve, though single readings can be large or run the other way; also: % of control where 0% means no effect
Target sequence (Q99816 whole entry, looked up): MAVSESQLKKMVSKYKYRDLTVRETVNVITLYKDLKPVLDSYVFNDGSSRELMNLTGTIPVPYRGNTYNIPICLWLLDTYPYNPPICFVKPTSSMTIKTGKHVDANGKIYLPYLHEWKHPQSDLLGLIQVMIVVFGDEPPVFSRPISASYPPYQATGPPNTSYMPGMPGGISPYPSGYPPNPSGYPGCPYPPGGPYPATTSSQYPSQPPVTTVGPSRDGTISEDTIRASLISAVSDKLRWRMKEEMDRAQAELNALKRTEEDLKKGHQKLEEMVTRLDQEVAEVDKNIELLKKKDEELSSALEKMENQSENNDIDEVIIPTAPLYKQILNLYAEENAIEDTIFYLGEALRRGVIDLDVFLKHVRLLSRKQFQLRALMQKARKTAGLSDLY
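Steps: Tsg101 binding domain dispensed (10 uM final), compounds pinned in DMSO, FITC-labeled PTAP-motif peptide added (50 nM final); after 20 min binding at room temperature, polarization measured.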
* hit, by the source's call; i = inactive; ? = inconclusive; · = not tested or not shown; ! = repeats disagree; [ ] = dose if it differs, or a comment. Hits are enriched below; roughly 6.6% of the tested compounds scored in any of these assays. Unless noted, calls follow the shape of the dose curve; as a rule, active = well fitted curve in the direction sought with a large enough effect; inconclusive = small, poorly fitted or top-dose-only effect, or another doubt; inactive = no such curve, though single readings can be large; an effect the other way counts as inactive or inconclusive. Potency is read from the fitted curve at half-maximal effect.

SMILES | KB-V1 MDR tox | KB-3-1 tox | SW480 rereplic | MCF10A rerep | RGS4 inh | TSG101-PTAP inh
CCOC(=O)c1cc(-c2ccc(C)cc2)nn1Cc1ccccc1 | i | i | · | · | -25.4% | ·
Cc1nc(N2CCN(C(=O)c3ccco3)CC2)c2c3c(sc2n1)CC(C)CC3 (stereo not given) | 8.2µM* | i | -169.3% | ? | 13.8%[56.9 µM] | -6.9%
CCC1CC=CC2C1C(=O)N(Cc1ccccc1)C2c1cc(C)ccc1F (stereo not given) | · | · | · | · | -10.7% | ·
O=C(O)c1ccc(N/N=C/c2ccc(-c3ccccc3Cl)o2)cc1 | i | i | 16.4µM* | ? | -33.2% | 1.0%
CCOC(=O)C1=C(CN2CCCCC2)NC(=O)NC1c1cc(C)ccc1C (stereo not given) | 10.3µM*! | i | -0.6% | 5.0% | -11.6% | ·
COc1ccc(Cl)cc1NC(=O)[C@H]1O[C@@H]2OC(C)(C)O[C@@H]2[C@H]2OC(C)(C)O[C@H]21 | i | i | · | · | -20.7% | ·
O=C(/C=C/c1ccc(N2CCC(c3ccccc3)=N2)cc1)c1ccccc1 | i | i | ? | 6.51µM* | ? | ?
CCOc1[nH]c(/N=C/c2ccc(OC)cc2)c(C#N)c1C#N | i | i | · | · | -5.2% | ·
CC(=O)Nc1ccc(NC(=O)c2nc(SCc3ccccc3F)ncc2Cl)cc1 | i | ? | · | · | · | ·
Cc1ccc(-c2cn3c(n2)sc2cc(C(=O)N4CCCCC4)ccc23)cc1 | i | i | · | · | 9.1% | ·
CCn1c(CSc2nc(C)cc(C)n2)nnc1SCC(=O)Nc1cccc2ccccc12 | i | i | 1.9% | -4.7% | -3.9% | -8.4%
Cc1ccc(C(=O)C(c2ccccc2)N2Cc3ccccc3C2=N)cc1 (stereo not given) | ? | ? | ? | 20.6µM* | -4.7% | -0.1%
O=S(=O)(Nc1ccc2c(c1)OCO2)c1ccc(Br)s1 | i | i | ? | 18.4µM* | -19.6% | -7.9%
Cc1c(Cl)cccc1NS(=O)(=O)c1cc2c(cc1Cl)CCC(=O)N2 | i | i | · | · | · | ·
COc1ccc(Br)cc1/C=C/C(=O)c1ccc(NC(C)=O)cc1 | ? | 4.11µM* | 14.6µM* | 6.51µM* | -31.9% | -3.9%
Cc1ccc(-n2[nH]c(C)c(C=Nc3ccc4[nH]c(=O)[nH]c4c3)c2=O)cc1 | ? | 20.6µM* | ? | ? | 9.3% | -25.5%
CCSc1nc2ccccc2n1C(=O)/C=C\c1ccc(OC)c(OC)c1 | ? | ? | 8.2µM* | 4.11µM* | -40.1% | 0.1%
O=C1C(=O)c2ccccc2C(O)=C1CC=C(Cl)Cl | 3.66µM* | 14.6µM* | 3.0% | -1.0% | 14.5% | -1.0%
CC(=O)Nc1ccc(C=NN=C2c3ccccc3-c3ccccc32)cc1 | 18.4µM* | i | 0.5% | ? | ? | -4.6%
O=C1c2[nH]nc(-c3ccccc3O)c2C(c2cccc(Br)c2)N1Cc1ccncc1 (stereo not given) | ? | 2.59µM* | · | · | 24.5% | ·
COc1ccc(N=C2NC(=O)/C(=C/c3ccco3)S2)cc1 | i | i | 7.31µM* | ? | -29.5% | 0.8%
CCc1ccc(NC(=O)CSc2nc(=O)n(Cc3ccncc3)c3c2CCC3)cc1 | i | i | · | · | 11.3% | ·
O[C@@H](c1cc(C(F)(F)F)nc2c(C(F)(F)F)cccc12)[C@H]1CCCCN1 | ? | 18.4µM*! | ? | ? | 11.7% | 2.7%
CNC(=O)c1cc2c(=O)n3cccc(C)c3nc2n(C(C)C)c1=N | i | i | ? | 3.66µM* | -27.3% | -2.4%
CCOC(=O)c1c(NC(=O)CN2C(=O)NC(C)(c3ccccc3)C2=O)sc(C)c1C (stereo not given) | 16.4µM* | 16.4µM* | ? | 10.3µM* | 8.5% | -2.9%
SMILES | KB-V1 MDR tox | KB-3-1 tox | SW480 rereplic | MCF10A rerep | RGS4 inh | TSG101-PTAP inh
O=C(Nc1ccccc1-c1ccccc1)c1ccc(Cl)c([N+](=O)[O-])c1 | i | 16.4µM* | -3.5% | 9.2µM* | -44.1% | -0.4%
O=C(CCn1cnc(-c2ccccc2)c1-c1ccccc1)N/N=C/c1ccc(O)cc1 | i | ? | ? | ? | -14.1%[11.4 µM] | -3.3%
C#CCNC(=O)C1CCN(c2ccc(S(=O)(=O)N3CCOCC3)cc2Cl)CC1 | ? | ? | 9.3% | 3.4% | 6.1% | 2.6%
CO[C@H](C(=O)[C@@H](O)[C@@H](C)O)C1Cc2cc3cc(O[C@H]4C[C@@H](O[C@H]5C[C@@H](O)[C@H](O)[C@@H](C)O5)[C@@H](O)[C@@H](C)O4)c(C)c(O)c3c(O)c2C(=O)[C@H]1O[C@H]1C[C@@H](O[C@H]2C[C@@H](O[C@H]3C[C@](C)(O)[C@H](O)[C@@H](C)O3)[C@H](O)[C@@H](C)O2)[C@H](O)[C@@H](C)O1 (stereo not given in full) | · | · | ? | -7.0% | · | ·
COC(=O)c1c(NC(=O)CN2CCN(Cc3ccc4c(c3)OCO4)CC2)sc(C)c1C | ? | ? | ? | ? | -19.6% | 0.9%
Cc1ccc(C(C)C)c(OCC(=O)Nc2cc(-c3nc4ccccc4[nH]3)ccc2C)c1 | · | · | · | · | 15.0% | ·
CNC(=S)N1N=C(c2ccc(C)cc2)CC1c1ccc(Br)cc1 (stereo not given) | 14.6µM* | i | 12.5% | 8.5% | -7.2% | -3.5%
CC(=O)NC(=C(Cl)Cl)S(=O)(=O)c1ccccc1 | ? | ? | 11.6µM* | 13µM* | 26.2% | -1.0%
COc1ccc2nc(/N=C\N(C)C)sc2c1 | i | i | 6.1% | 2.3% | 12.9%[56.9 µM] | 2.6%
COC(=O)C1=C(C)Nc2c(c(=O)n(C)c(=O)n2C)C1c1cccc(O)c1 (stereo not given) | ? | i | -11.2% | 0.7% | -20.1%[56.9 µM] | -4.3%
COC(=O)c1ccccc1NC(=O)CSCC(=O)Nc1ccccc1OC | 9.2µM* | i | 2.0% | 3.5% | -0.3% | -12.0%
O=C(CC1(O)C(=O)Nc2ccccc21)c1ccccc1O (stereo not given) | i | i | -2.2% | 7.3% | -8.1% | -4.8%
Cc1ccc(N2CC(C(=O)Nc3nccs3)CC2=O)cc1Cl (stereo not given) | 7.31µM* | ? | 18.0% | 8.4% | 20.2% | -5.8%
Cc1ccccc1C(=O)Nc1c(C)nc(Nc2ccccc2)nc1Nc1ccccc1 | i | ? | · | · | -11.5% | ·
Cc1ccc(-c2oc3ccccc3c(=O)c2O)cc1 | ? | 20.6µM* | 8.3% | 25.9µM* | -10.1% | -4.7%
